Test results taken from PubChem BioAssay (NCI).
Compounds without any hit were thinned out: in the full panel of roughly 83,000, 20% have a hit.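 Treatment: one concentration, 48 hours, 96-well format. Scoring: percent growth, with anything below 10 considered active.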 A number with no mark means an inactive call. Active and inactive are the calls of the source.

What was measured:
Test in all cases: NCI-60 one-dose screen, 48 h (100 = growth as untreated, 0 = no growth, -100 = all killed)
[1] = test system: SK-MEL-2 melanoma; conditions: 10 µM unless noted
[2] = test system: EKVX NSCLC; conditions: 10 µM unless noted
[3] = test system: SN12C renal; conditions: 10 µM unless noted
[4] = test system: UO-31 renal; conditions: 10 µM unless noted
[5] = test system: TK-10 renal; conditions: 10 µM unless noted
[6] = test system: ACHN renal; conditions: 10 µM unless noted
[7] = test system: A498 renal; conditions: 10 µM unless noted
[8] = test system: CCRF-CEM leukemia; conditions: 10 µM unless noted
[9] = test system: MOLT-4 leukemia; conditions: 10 µM unless noted
[10] = test system: SR leukemia; conditions: 10 µM unless noted
[11] = test system: RPMI-8226 leukemia; conditions: 10 µM unless noted
[12] = test system: OVCAR-8 ovarian; conditions: 10 µM unless noted
[13] = test system: OVCAR-5 ovarian; conditions: 10 µM unless noted
[14] = test system: OVCAR-4 ovarian; conditions: 10 µM unless noted
[15] = test system: SK-OV-3 ovarian; conditions: 10 µM unless noted
[16] = test system: IGROV1 ovarian; conditions: 10 µM unless noted
[17] = test system: OVCAR-3 ovarian; conditions: 10 µM unless noted
[18] = test system: HS 578T breast; conditions: 10 µM unless noted
[19] = test system: NCI/ADR-RES ovarian; conditions: 10 µM unless noted
[20] = test system: CAKI-1 renal; conditions: 10 µM

## Cc1cc(O)c(=O)cc2c1C[C@H]1CC(C)(C)/C=C/C[C@]3(C)Oc4cc(=O)c(O)cc(C)c4C[C@H]3C[C@H](O)[C@@]1(C)O2
[1]
  growth: -27.1% (active)
[2]
  growth: 3.91% (active)
[3]
  growth: 6.41% (active)
[4]
  growth: -15.8% (active)
[5]
  growth: -1.4% (active)
[6]
  growth: -3.47% (active)
[7]
  growth: -7.88% (active)
[8]
  growth: 4.82% (active)
[9]
  growth: 2.51% (active)
[10]
  growth: 4.18% (active)
[11]
  growth: -0.673% (active)
[12]
  growth: 2.98% (active)
[13]
  growth: 26.9%
[14]
  growth: 9.74% (active)
[15]
  growth: -14.3% (active)
[16]
  growth: 6.73% (active)
[17]
  growth: 14.5%
[18]
  growth: 18.7%
[19]
  growth: 1.38% (active)

## CC1(C)CC[C@]2(C(=O)O)CC[C@]3(C)C(=CCC4[C@@]5(C)C[C@@H](O)[C@@H]6OC(c7cccc([N+](=O)[O-])c7)OC[C@@]6(C)C5CC[C@]43C)C2C1 (stereo partly drawn)
[1]
  growth: 88.5%
[2]
  growth: 57.6%
[3]
  growth: 62%
[4]
  growth: 59.9%
[5]
  growth: 71.9%
[6]
  growth: 39.4%
[20]
  growth: 79.7%
[8]
  growth: 44.4%
[9]
  growth: 48.2%
[10]
  growth: 72.7%
[11]
  growth: 56%
[12]
  growth: 58.7%
[13]
  growth: 97.2%
[14]
  growth: 83.2%
[16]
  growth: 74.4%
[17]
  growth: 81.9%
[18]
  growth: 94.1%
[19]
  growth: 39.7%

## Cc1nn(-c2ccc(Br)cc2)c2nc(CCl)[nH]c(=O)c12
[1]
  growth: 99.9%
[2]
  growth: 99.5%
[3]
  growth: 100%
[4]
  growth: -90.1% (active)
[5]
  growth: 111%
[6]
  growth: 94.8%
[20]
  growth: 96.3%
[8]
  growth: 83.6%
[11]
  growth: -53.9% (active)
[12]
  growth: 102%
[13]
  growth: 102%
[14]
  growth: 116%
[16]
  growth: 97.4%
[18]
  growth: 108%
[19]
  growth: 104%

## O=C(Nc1ccccc1)Nc1nc2ccc([N+](=O)[O-])cc2s1
[1]
  growth: -10.8% (active)
[2]
  growth: 8.64% (active)
[3]
  growth: 2.88% (active)
[4]
  growth: 8.95% (active)
[5]
  growth: 5.92% (active)
[6]
  growth: 3.7% (active)
[20]
  growth: 3.46% (active)
[8]
  growth: 14.7%
[9]
  growth: 11.6%
[10]
  growth: 2.29% (active)
[12]
  growth: 12.1%
[13]
  growth: 12.1%
[14]
  growth: -4.54% (active)
[15]
  growth: -7.62% (active)
[17]
  growth: 4.1% (active)
[18]
  growth: 5.92% (active)
[19]
  growth: 2.34% (active)

## C#CCOc1ccc(C(Nc2ccc(OC)cc2)c2nnnn2C2CCCCC2)cc1 (stereo not drawn)
[1]
  growth: 104%
[2]
  growth: 87.4%
[3]
  growth: 96.5%
[4]
  growth: 80.4%
[5]
  growth: 112%
[6]
  growth: 97.3%
[20]
  growth: 76.5%
[9]
  growth: 91.4%
[10]
  growth: 95.6%
[12]
  growth: 95.2%
[13]
  growth: 102%
[14]
  growth: 103%
[15]
  growth: 118%
[16]
  growth: 91.6%
[17]
  growth: 112%
[18]
  growth: 95.2%
[19]
  growth: 88.1%

## CCCCCCCCCC[C@@H](C)[C@@H]1CC(=O)N[C@H]([C@@H](C)O)C(=O)N[C@@H](C)C(=O)N[C@H](C)C(=O)N[C@@H](CCC(N)=O)C(=O)N[C@H](Cc2ccc(O)cc2)C(=O)N[C@@H](C(C)CC)C(=O)O1 (stereo partly drawn)
[1]
  growth: 65.5%
[2]
  growth: 66.6%
[3]
  growth: 66.5%
[4]
  growth: 79.6%
[5]
  growth: 47.9%
[6]
  growth: 98.3%
[7]
  growth: 64.3%
[8]
  growth: 63.2%
[9]
  growth: 41.1%
[10]
  growth: 75%
[11]
  growth: 35.1%
[12]
  growth: 51.8%
[13]
  growth: 92.2%
[14]
  growth: 30.9%
[15]
  growth: 66.5%
[16]
  growth: 76.2%
[18]
  growth: 89%
[19]
  growth: 93.6%

## CC(C)C[C@H]1C(=O)O[C@H](C(C)C)C(=O)N(C)[C@@H](C(C)C)C(=O)O[C@H](C(C)C)C(=O)N(C)[C@@H](C(C)C)C(=O)O[C@H](C(C)C)C(=O)N1C
[1]
  growth: -17.8% (active)
[2]
  growth: 22.6%
[3]
  growth: 8.19% (active)
[4]
  growth: -9.26% (active)
[5]
  growth: 11.9%
[6]
  growth: 10%
[7]
  growth: -6.04% (active)
[8]
  growth: 11.3%
[9]
  growth: 0.456% (active)
[10]
  growth: 14.4%
[11]
  growth: -11.1% (active)
[12]
  growth: 16%
[13]
  growth: 17.7%
[14]
  growth: 18.3%
[15]
  growth: -9.29% (active)
[16]
  growth: 37%
[17]
  growth: 17.6%
[18]
  growth: 38.2%
[19]
  growth: -1.7% (active)

## CC(=O)NC(C)(C)C(=O)N1CCC[C@H]1C(=O)NC(C)(C)C(=O)N[C@@H](C)C(=O)NC(C)(C)C(=O)N[C@@H](C)C(=O)N[C@@H](CCC(N)=O)C(=O)NC(C)(C)C(=O)N[C@H](C(=O)NC(C)(C)C(=O)NCC(=O)N[C@@H](CC(C)C)C(=O)NC(C)(C)C(=O)N1CCC[C@H]1C(=O)N[C@H](C(=O)NC(C)(C)C(=O)NC(C)(C)C(=O)N[C@@H](CCC(N)=O)C(=O)N[C@@H](CCC(N)=O)C(=O)N[C@H](CO)Cc1ccccc1)C(C)C)C(C)C
[1]
  growth: 91.2% [4.25 µM]
[2]
  growth: 76.7% [4.25 µM]
[3]
  growth: 32.2% [4.25 µM]
[4]
  growth: 95.8% [4.25 µM]
[5]
  growth: 87.1% [4.25 µM]
[6]
  growth: 110% [4.25 µM]
[7]
  growth: 81.9% [4.25 µM]
[8]
  growth: 62.8% [4.25 µM]
[9]
  growth: 75.3% [4.25 µM]
[10]
  growth: 83.9% [4.25 µM]
[11]
  growth: 1.4% [4.25 µM] (active)
[12]
  growth: 71.8% [4.25 µM]
[13]
  growth: 108% [4.25 µM]
[14]
  growth: 42.7% [4.25 µM]
[15]
  growth: 74% [4.25 µM]
[16]
  growth: 76.9% [4.25 µM]
[17]
  growth: 59.2% [4.25 µM]
[18]
  growth: 82.8% [4.25 µM]

## CN(C)C(=O)c1ccccc1-n1cnc2ccccc2c1=O
[1]
  growth: 107%
[2]
  growth: 101%
[3]
  growth: 92.7%
[4]
  growth: 92.8%
[5]
  growth: 97.6%
[6]
  growth: 96.3%
[20]
  growth: 90.1%
[8]
  growth: 97.4%
[9]
  growth: 102%
[10]
  growth: 103%
[12]
  growth: 103%
[13]
  growth: 104%
[14]
  growth: 106%
[15]
  growth: 107%
[16]
  growth: 99.9%
[17]
  growth: 110%
[18]
  growth: 108%
[19]
  growth: 102%

## CN(c1ccc(F)cc1)S(=O)(=O)c1ccc(-c2cnc(C3CC3)o2)cc1
[1]
  growth: 77.6%
[2]
  growth: 46.9%
[3]
  growth: 37.3%
[4]
  growth: 44.5%
[5]
  growth: 91.9%
[6]
  growth: 43%
[20]
  growth: 39%
[8]
  growth: 16.4%
[9]
  growth: 25.6%
[10]
  growth: 20.1%
[12]
  growth: 38.8%
[13]
  growth: 49.5%
[14]
  growth: 70.4%
[15]
  growth: 72.1%
[16]
  growth: 27.5%
[17]
  growth: 6.57% (active)
[18]
  growth: 37.4%
[19]
  growth: 9.11% (active)

## CC1OC(O[C@@H]2C(O)C(CO)OC(O[C@H]3COC(O[C@H]4CC[C@]5(C)[C@H]6CC[C@]78OC[C@@]9(CC[C@](C)(C=O)C[C@H]97)[C@H](O)C[C@@]8(C)[C@]6(C)CC[C@H]5C4(C)C)[C@@H](OC4OC(CO)[C@@H](O)[C@@H](O)[C@@H]4O)[C@@H]3O)[C@H]2OC2OC[C@@H](O)[C@@H](O)[C@@H]2O)[C@@H](O)[C@@H](O)[C@H]1O (stereo partly drawn)
[1]
  growth: -35.2% (active)
[2]
  growth: 22.2%
[4]
  growth: -93.6% (active)
[5]
  growth: 29.5%
[6]
  growth: -82.2% (active)
[20]
  growth: -80.7% (active)
[7]
  growth: -89.3% (active)
[8]
  growth: 4.93% (active)
[9]
  growth: -36% (active)
[10]
  growth: -18.3% (active)
[11]
  growth: 32.9%
[12]
  growth: 27.1%
[13]
  growth: -78.7% (active)
[14]
  growth: -50.9% (active)
[15]
  growth: -93.9% (active)
[16]
  growth: 43.8%
[17]
  growth: 79.4%
[18]
  growth: -36.9% (active)
[19]
  growth: 46.1%

## N/C(=N\c1nc2ccc([N+](=O)[O-])cc2s1)C(Cl)(Cl)Cl
[1]
  growth: 120%
[2]
  growth: 52%
[3]
  growth: 79.7%
[5]
  growth: 78.3%
[6]
  growth: 9.8% (active)
[20]
  growth: 31.4%
[7]
  growth: 32.6%
[8]
  growth: 77.4%
[9]
  growth: 77%
[10]
  growth: 57.7%
[11]
  growth: 38.9%
[12]
  growth: 73.5%
[13]
  growth: 84.1%
[14]
  growth: 67.9%
[15]
  growth: 82.6%
[16]
  growth: 65.1%
[17]
  growth: 47.4%
[18]
  growth: 79.9%
[19]
  growth: 73.4%

## C=C1C(=O)O[C@@H]2C[C@@H](C)[C@H](OC)CC(=O)[C@](C)(OC(C)=O)C[C@H](OC(=O)/C(C)=C\C)[C@@H]12
[1]
  growth: 87.5%
[2]
  growth: 83.9%
[4]
  growth: 72.4%
[5]
  growth: 55.9%
[6]
  growth: 5.58% (active)
[20]
  growth: 41.3%
[7]
  growth: 150%
[8]
  growth: -12.7% (active)
[9]
  growth: 38.1%
[10]
  growth: 1.2% (active)
[11]
  growth: 68.3%
[12]
  growth: 59%
[13]
  growth: 115%
[14]
  growth: 82.3%
[15]
  growth: 96.8%
[16]
  growth: 90.1%
[17]
  growth: 21.4%
[18]
  growth: 103%
[19]
  growth: 100%

## C=C1C(=O)O[C@@H]2C[C@@H](C)CCC(=O)[C@](C)(OC(C)=O)C[C@H](OC(=O)/C(C)=C\C)[C@@H]12
[1]
  growth: 81%
[2]
  growth: 73.2%
[4]
  growth: 85.4%
[5]
  growth: 55.4%
[6]
  growth: 41.9%
[20]
  growth: 63.1%
[7]
  growth: 119%
[8]
  growth: -17.2% (active)
[9]
  growth: 50.8%
[10]
  growth: 4.94% (active)
[11]
  growth: 32.3%
[12]
  growth: 66.8%
[13]
  growth: 114%
[14]
  growth: 81.2%
[15]
  growth: 94.8%
[16]
  growth: 89.2%
[17]
  growth: 34.9%
[18]
  growth: 101%
[19]
  growth: 97.2%
